Source: the supplement of paper PMC10849652
About 8,800 targets were measured; listed, in parts, are those with a hit and a random draw of the rest. About 0.5% of all pairs of compound and target were hits.

Experiments:
Assay in all cases: log2 fold change, soluble protein after heating vs DMSO (PISA); higher = thermal stabilisation; K562 lysate, 10 uM; active = over 0.2 and 3.5 SD of the protein, either way, in both replicates (recomputed)
[1] = compound: C1=CC=C(C=C1)[C@H](COC2=CC3=C(C=C2)NC(=O)N3)NC(=O)C4=CC=CN(C4=O)CC5=CC(=C(C=C5)F)F
In short: (§1)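 Dounce homogenisation of K562 pellets in PBS pH 7.4 with 1 mM MgCl2 produced a crude extract, used at 1 mg/mL protein. Exposure to 10 μM compound lasted 30 min, and aliquots were then heated for 3 min across 48°C-58°C, pooled and brought to 0.5% NP-40 at 4°C. The supernatant after 21,000xg for 90 min was quantified by TMTpro 16plex LC-MS/MS with channel sums equalised. Duplicate values are given as log-two fold change in thermal stability relative to solvent controls.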

[2] = compound: CC1=C(SC2=C1C(=N[C@H](C3=NN=C(N32)C)CC(=O)N)C4=CC=C(C=C4)Cl)C
In short: as §1

[3] = compound: Cc1sc2c(c1C)C(c1ccc(Cl)cc1)=N[C@@H](CC(=O)OC(C)(C)C)c1nnc(C)n1-2
In short: as §1

[4] = compound: CC1=C2C(=CC=C1)N=C(N(C2=O)C3=CC=CC=C3C)CN4C=NC5=C(N=CN=C54)N
In short: as §1

[5] = compound: c1ccc([C@@H]2C[C@H]2NC2CCNCC2)cc1
In short: as §1

Measured: log2 fold change

CYP4V2 (UniProt Q6ZWL3)
Sequence of UniProt Q6ZWL3 (Q6ZWL3 whole entry, looked up): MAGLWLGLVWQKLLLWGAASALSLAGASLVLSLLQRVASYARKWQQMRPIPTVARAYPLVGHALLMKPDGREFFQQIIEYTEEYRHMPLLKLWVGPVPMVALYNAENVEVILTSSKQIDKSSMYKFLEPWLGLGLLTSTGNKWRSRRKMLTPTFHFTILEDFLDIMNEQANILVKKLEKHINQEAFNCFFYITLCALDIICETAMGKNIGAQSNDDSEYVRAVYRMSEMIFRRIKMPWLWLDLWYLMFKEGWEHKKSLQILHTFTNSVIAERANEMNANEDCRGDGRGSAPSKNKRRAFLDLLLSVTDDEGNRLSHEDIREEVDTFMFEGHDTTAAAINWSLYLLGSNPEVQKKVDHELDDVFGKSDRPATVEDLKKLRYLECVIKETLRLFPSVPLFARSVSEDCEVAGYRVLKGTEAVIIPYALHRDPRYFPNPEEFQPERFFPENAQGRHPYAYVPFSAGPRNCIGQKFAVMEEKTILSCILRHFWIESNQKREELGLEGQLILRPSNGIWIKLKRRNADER
inactive: [1] -0.119 | [2] 0.188 | [3] 0.035

CLASP1 isoform 4 (UniProt Q7Z460)
inactive: [4] 0.056

DCTN1 isoform 4 (UniProt Q14203)
Sequence of UniProt Q14203 (Q14203 whole entry, looked up): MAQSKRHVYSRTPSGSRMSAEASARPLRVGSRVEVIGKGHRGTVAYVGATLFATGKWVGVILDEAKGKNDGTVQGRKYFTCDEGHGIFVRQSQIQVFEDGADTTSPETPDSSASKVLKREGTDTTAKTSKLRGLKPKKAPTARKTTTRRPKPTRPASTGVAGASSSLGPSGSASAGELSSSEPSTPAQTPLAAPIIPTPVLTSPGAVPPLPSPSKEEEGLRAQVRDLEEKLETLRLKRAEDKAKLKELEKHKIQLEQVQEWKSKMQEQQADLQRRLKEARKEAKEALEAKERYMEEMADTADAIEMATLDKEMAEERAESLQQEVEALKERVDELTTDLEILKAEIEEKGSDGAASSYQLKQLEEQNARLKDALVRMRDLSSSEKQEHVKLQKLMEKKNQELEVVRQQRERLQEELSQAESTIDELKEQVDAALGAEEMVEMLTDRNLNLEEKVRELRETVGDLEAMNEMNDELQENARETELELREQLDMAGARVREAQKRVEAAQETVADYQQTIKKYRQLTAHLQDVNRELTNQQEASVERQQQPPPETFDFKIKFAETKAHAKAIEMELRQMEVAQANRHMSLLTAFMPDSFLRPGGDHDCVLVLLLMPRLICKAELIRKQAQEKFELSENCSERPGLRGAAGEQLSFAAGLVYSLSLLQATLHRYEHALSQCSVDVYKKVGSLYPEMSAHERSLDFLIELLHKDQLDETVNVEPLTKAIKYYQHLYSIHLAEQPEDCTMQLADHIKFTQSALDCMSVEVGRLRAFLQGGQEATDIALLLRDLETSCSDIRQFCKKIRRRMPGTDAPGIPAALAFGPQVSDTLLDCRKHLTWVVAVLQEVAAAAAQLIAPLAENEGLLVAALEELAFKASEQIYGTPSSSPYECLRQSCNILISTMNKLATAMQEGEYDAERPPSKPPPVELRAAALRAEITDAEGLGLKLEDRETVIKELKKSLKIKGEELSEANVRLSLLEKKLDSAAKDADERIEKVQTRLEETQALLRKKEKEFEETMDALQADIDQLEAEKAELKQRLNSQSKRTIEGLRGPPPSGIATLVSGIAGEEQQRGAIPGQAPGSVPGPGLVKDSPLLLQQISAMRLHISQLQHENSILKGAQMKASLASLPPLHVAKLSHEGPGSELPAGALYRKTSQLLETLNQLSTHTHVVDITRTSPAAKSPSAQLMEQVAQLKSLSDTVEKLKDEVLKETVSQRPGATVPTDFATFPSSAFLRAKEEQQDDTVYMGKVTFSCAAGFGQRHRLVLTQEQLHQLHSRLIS
inactive: [4] 0.013 | [3] -0.13 | [5] -0.452

COL12A1 (UniProt Q99715)
inactive: [4] 0.08 | [3] -0.078

COL6A3 (UniProt P12111)
inactive: [1] -0.008 | [2] -0.04 | [3] -0.079 | [5] 0.13

DLGAP5 isoform 3 (UniProt Q15398)
Sequence of UniProt Q15398 (Q15398 whole entry, looked up): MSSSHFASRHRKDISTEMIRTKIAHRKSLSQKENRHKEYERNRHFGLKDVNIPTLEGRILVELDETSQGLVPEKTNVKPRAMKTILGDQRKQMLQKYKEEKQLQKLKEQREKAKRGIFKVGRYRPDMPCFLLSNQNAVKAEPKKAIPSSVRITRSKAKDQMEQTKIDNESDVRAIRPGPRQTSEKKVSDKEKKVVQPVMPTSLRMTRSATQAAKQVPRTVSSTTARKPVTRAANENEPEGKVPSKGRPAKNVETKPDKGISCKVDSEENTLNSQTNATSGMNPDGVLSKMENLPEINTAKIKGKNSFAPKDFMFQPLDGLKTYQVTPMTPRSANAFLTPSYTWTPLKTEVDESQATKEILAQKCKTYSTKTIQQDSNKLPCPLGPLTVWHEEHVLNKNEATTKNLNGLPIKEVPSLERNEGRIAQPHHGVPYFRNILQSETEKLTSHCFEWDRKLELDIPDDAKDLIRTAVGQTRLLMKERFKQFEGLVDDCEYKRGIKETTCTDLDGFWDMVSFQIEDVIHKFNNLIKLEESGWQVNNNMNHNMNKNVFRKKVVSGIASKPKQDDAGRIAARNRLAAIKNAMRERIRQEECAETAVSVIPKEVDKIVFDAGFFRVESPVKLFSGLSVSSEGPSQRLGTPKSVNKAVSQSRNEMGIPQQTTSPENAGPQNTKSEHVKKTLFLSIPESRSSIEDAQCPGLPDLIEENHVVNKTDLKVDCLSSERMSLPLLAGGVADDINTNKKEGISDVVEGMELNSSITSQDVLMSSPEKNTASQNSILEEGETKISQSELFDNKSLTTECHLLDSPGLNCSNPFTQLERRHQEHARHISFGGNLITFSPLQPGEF
inactive: [1] -0.167 | [2] 0.031 | [3] -0.036 | [5] 0.021

COX7B (UniProt P24311)
Sequence of UniProt P24311 (P24311 whole entry, looked up): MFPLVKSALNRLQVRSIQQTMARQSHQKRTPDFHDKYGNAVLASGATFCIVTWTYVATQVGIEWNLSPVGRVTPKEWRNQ
inactive: [4] -0.031 | [3] -0.027 | [5] -0.075

CLIP1 isoform 2 (UniProt P30622)
Sequence of UniProt P30622 (P30622 whole entry, looked up): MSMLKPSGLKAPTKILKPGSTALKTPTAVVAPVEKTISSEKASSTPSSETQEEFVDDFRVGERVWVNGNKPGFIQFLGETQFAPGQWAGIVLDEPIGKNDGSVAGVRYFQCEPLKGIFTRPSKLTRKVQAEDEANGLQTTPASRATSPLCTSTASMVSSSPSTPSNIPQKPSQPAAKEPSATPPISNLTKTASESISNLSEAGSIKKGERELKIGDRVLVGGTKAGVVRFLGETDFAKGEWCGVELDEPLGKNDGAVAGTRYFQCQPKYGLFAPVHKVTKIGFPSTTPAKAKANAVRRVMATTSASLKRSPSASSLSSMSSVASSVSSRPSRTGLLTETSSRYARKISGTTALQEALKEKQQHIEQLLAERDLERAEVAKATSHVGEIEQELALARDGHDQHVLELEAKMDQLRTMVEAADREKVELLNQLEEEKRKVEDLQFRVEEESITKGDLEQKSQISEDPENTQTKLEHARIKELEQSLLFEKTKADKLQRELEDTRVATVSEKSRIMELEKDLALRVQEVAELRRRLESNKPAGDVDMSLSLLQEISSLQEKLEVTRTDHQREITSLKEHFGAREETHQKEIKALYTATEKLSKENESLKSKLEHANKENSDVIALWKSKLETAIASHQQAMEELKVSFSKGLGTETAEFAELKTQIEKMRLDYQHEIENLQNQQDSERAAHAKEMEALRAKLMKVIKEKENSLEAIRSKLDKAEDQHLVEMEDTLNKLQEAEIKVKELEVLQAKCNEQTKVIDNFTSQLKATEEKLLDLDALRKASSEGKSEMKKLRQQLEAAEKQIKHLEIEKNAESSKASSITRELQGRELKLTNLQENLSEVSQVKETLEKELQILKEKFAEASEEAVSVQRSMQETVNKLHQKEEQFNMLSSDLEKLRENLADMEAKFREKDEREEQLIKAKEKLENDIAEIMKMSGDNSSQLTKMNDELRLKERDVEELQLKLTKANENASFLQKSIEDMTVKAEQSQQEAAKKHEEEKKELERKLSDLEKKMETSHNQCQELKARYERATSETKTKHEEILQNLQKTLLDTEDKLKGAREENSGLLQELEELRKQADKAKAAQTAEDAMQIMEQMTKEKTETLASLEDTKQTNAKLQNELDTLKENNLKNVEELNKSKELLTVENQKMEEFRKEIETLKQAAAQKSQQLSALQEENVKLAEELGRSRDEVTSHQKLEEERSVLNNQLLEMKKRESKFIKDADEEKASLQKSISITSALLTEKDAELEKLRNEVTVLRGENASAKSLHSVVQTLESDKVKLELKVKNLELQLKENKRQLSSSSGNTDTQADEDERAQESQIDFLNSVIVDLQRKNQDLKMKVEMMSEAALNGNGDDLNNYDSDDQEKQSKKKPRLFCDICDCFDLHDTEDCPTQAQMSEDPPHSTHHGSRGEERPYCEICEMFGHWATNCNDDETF
inactive: [1] 0.11 | [2] -0.03 | [3] 0.009 | [5] -0.002

DONSON (UniProt Q9NYP3)
Sequence of UniProt Q9NYP3 (Q9NYP3 whole entry, looked up): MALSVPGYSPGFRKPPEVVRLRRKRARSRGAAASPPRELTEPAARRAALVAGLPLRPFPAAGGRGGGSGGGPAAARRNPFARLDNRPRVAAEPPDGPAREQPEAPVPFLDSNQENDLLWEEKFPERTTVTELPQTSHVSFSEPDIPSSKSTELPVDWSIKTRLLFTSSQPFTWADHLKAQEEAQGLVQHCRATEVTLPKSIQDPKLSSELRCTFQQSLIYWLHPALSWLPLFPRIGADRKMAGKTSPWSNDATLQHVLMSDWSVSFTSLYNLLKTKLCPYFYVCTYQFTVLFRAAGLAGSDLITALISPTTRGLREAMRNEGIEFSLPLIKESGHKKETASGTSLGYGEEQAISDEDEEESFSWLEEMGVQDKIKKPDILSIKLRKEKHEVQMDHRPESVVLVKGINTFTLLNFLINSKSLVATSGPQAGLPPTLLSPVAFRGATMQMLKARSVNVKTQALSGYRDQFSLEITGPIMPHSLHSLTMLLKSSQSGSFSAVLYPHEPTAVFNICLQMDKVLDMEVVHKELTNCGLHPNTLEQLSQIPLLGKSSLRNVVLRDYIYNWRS
inactive: [1] -0.043 | [2] 0.068 | [3] 0.013 | [5] -0.243

DHX32 (UniProt Q7L7V1)
inactive: [4] -0.086 | [5] -0.009
